# Experimental data as given in PubChem BioAssay (EPA / NIEHS).
# Calls of active or inactive are those of the source. The calls were made as follows: active = hit-call score of the fitted dose curve at least 0.9, where 1 is the maximum; inactive = score below 0.9.
# Read-out: Matrix Metallopeptidase 9 (MMP9), MMP9 (gene 4318)
# Assay: BSK_KF3CT_MMP9: BioMAP Diversity Plus: KF3CT Assay for Matrix Metallopeptidase 9 (MMP9) Biomarker Activity (AID 2283074);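 as to AC50: MMP9 protein level quantified by ELISA in the co-culture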
# Conditions: primary human keratinocytes with fibroblasts; actives raise or lower the signal
# How it was run: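 Human keratinocyte/foreskin fibroblast co-culture; compound added; 24 h; MMP-9 by ELISA; bidirectional fit vs DMSO baseline.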
Structure (SMILES),outcome,AC50
N#CC(Br)Br,inactive,–
OCCOCCO,inactive,–
O=C(N[C@H](c1ccccc1)[C@@H]1CN2CCC1CC2)c1c(Cl)ccc(C(F)(F)F)c1Cl,–,41.7 µM (active)
COP(=S)(OC)SCN1C(=O)c2ccccc2C1=O,inactive,–
C=CCc1ccc2c(c1)OCO2,inactive,–
O=C(Nc1ccccc1)c1ccccc1I,inactive,–
c1ccc(N=Nc2ccccc2)cc1,inactive,–
C1=Cc2cccc3cccc1c23,inactive,–
CS(=O)(=O)NC(=O)c1cc(Oc2ccc(C(F)(F)F)cc2Cl)ccc1[N+](=O)[O-],inactive,–
Oc1ccccc1Cl,inactive,–
CO[C@@H]1[C@H](OC(=O)NC(=O)CCl)CC[C@]2(CO2)[C@H]1[C@@]1(C)O[C@@H]1CC=C(C)C,–,6.36 µM (active)
CC(C)(C)OOC(=O)c1ccccc1,inactive,–
[As]#[In],inactive,–
Nc1ccc(N=Nc2ccccc2)cc1,–,20 µM (active)
c1ccc2c(c1)-c1cccc3cccc-2c13,–,28.9 µM (active)
CC(C)(OOC(C)(C)c1ccccc1)c1ccccc1,inactive,–
ClC1=C(Cl)[C@]2(Cl)[C@H]3[C@H]([C@@H]4C=C[C@H]3C4)[C@@]1(Cl)C2(Cl)Cl,–,11.6 µM (active)
O=[N+]([O-])c1ccc(Oc2ccc(Cl)cc2Cl)cc1,–,8.09 µM (active)
CCC[CH2][Sn]([Cl])([CH2]CCC)[CH2]CCC,–,0.292 µM (active)
CN(C)c1ccccc1,inactive,–
COC(=O)c1ccccc1N,inactive,–
CN(C)c1ccc(C(=O)c2ccc(N(C)C)cc2)cc1,inactive,–
Cc1cc(N=Nc2ccccc2C)ccc1N,–,19.9 µM (active)
C[N+](C)(C)CC1CO1 (stereo unspecified),inactive,–
O=Cc1ccco1,inactive,–
CCC(C)c1ccc(O)cc1 (stereo unspecified),inactive,–
[O-][Cl+]O,inactive,–
O=C(O)C1C2CCC(O2)C1C(=O)O (stereo unspecified),–,28.7 µM (active)

# Read-out: CD40, CD40 (gene 958)
# Assay: BSK_LPS_CD40: BioMAP Diversity Plus: LPS Assay for CD40 Biomarker Activity (AID 2283076)
# Conditions: primary human HUVEC with PBMC; actives raise or lower the signal
# How it was run: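 Cells were dosed, incubated 24 h, then assayed for CD40 by ELISA. Gain or loss of signal was analysed relative to DMSO controls. The culture paired human umbilical vein endothelium with peripheral blood mononuclear cells.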
Structure (SMILES),outcome,AC50
N#CC(Br)Br,inactive,–
OCCOCCO,inactive,–
O=C(N[C@H](c1ccccc1)[C@@H]1CN2CCC1CC2)c1c(Cl)ccc(C(F)(F)F)c1Cl,–,19.5 µM (active)
COP(=S)(OC)SCN1C(=O)c2ccccc2C1=O,inactive,–
C=CCc1ccc2c(c1)OCO2,inactive,–
O=C(Nc1ccccc1)c1ccccc1I,inactive,–
c1ccc(N=Nc2ccccc2)cc1,inactive,–
C1=Cc2cccc3cccc1c23,inactive,–
CS(=O)(=O)NC(=O)c1cc(Oc2ccc(C(F)(F)F)cc2Cl)ccc1[N+](=O)[O-],inactive,–
Oc1ccccc1Cl,inactive,–
CO[C@@H]1[C@H](OC(=O)NC(=O)CCl)CC[C@]2(CO2)[C@H]1[C@@]1(C)O[C@@H]1CC=C(C)C,–,3.77 µM (active)
CC(C)(C)OOC(=O)c1ccccc1,inactive,–
[As]#[In],inactive,–
Nc1ccc(N=Nc2ccccc2)cc1,inactive,–
c1ccc2c(c1)-c1cccc3cccc-2c13,inactive,–
CC(C)(OOC(C)(C)c1ccccc1)c1ccccc1,–,34.6 µM (active)
ClC1=C(Cl)[C@]2(Cl)[C@H]3[C@H]([C@@H]4C=C[C@H]3C4)[C@@]1(Cl)C2(Cl)Cl,–,32.1 µM (active)
O=[N+]([O-])c1ccc(Oc2ccc(Cl)cc2Cl)cc1,–,20 µM (active)
CCC[CH2][Sn]([Cl])([CH2]CCC)[CH2]CCC,–,0.148 µM (active)
CN(C)c1ccccc1,inactive,–
COC(=O)c1ccccc1N,inactive,–
CN(C)c1ccc(C(=O)c2ccc(N(C)C)cc2)cc1,–,17 µM (active)
Cc1cc(N=Nc2ccccc2C)ccc1N,inactive,–
C[N+](C)(C)CC1CO1 (stereo unspecified),inactive,–
O=Cc1ccco1,inactive,–
CCC(C)c1ccc(O)cc1 (stereo unspecified),inactive,–
[O-][Cl+]O,inactive,–
O=C(O)C1C2CCC(O2)C1C(=O)O (stereo unspecified),inactive,–
